Assay [1] can be described thus: Cell Viability - LYMP2-014 (AID 983).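 Also: plate controls were DMSO only for no effect and 92 µM tetraoctylammonium bromide for full effect; nearly all actives have a fitted effect of over 50% in size.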 The note with it: LYMP2-014 lymphoblastoid cells, viability qHTS; series mostly up to 92.2 µM. An outline of the steps:
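2500 cells/well, 5 hr 37 C; cpd 24 hr 37 C, complete medium; CellTiter-Glo 30 min RT, luminescence; ATP loss = toxicity; AC50 via Hill eqn; tetraoctylammonium bromide positive control.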

Assay [2] is described as follows: Cell Viability - LYMP2-016 (AID 984).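 Also: cells exposed to compound for 24 hours at 37 °C; % is scaled to controls: 0 for no effect and ±100 for the full control effect; nearly all actives have a fitted effect of over 55% in size.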 Particulars: LYMP2-016 lymphoblastoid cell viability, qHTS; series mostly up to 92.2 µM. The method in brief: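 Cytotoxicity was scored by luminescent ATP content (CellTiter-Glo) after 24 h compound exposure at 37 C of a human lymphoblastoid line at 2500 cells/well. Concentration-response data were fitted to the Hill equation for AC50.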

A short description of assay [3]: Cell Viability - LYMP2-018 (AID 985).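 Also: plate controls were DMSO only for no effect and tetraoctylammonium bromide at 92 µM for full effect; nearly all actives have a fitted effect of over 50% in size.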 Particulars: LYMP2-018 lymphoblastoid cells, viability (qHTS); series mostly up to 92.2 µM. The method in brief: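 2500 cells/well; 5 hr 37 C; cmpd 24 hr 37 C, complete medium; CellTiter-Glo 30 min RT; luminescence. Tetraoctylammonium bromide positive control. AC50 via Hill fit.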
The nature of assay [4]: Cell Viability - LYMP2-020 (AID 986).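 Also: plate controls were DMSO only for no effect and tetraoctylammonium bromide at 92 µM for full effect; nearly all actives have a fitted effect of over 55% in size.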 The note with it: series mostly up to 92.2 µM. The method in brief:
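qHTS, 2500 cells/well; 5 hr then 24 hr compound exposure, 37 C; CellTiter-Glo luminescence after 30 min RT; ATP decrease taken as cytotoxicity; AC50 via Hill equation; tetraoctylammonium bromide positive control.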

Assay [5] can be described thus: Cell Viability - LYMP2-022 (AID 987). Also: nearly all actives have a fitted effect of over 55% in size. Also: potency is read from the fitted curve at half-maximal effect. Particulars: LYMP2-022 lymphoblastoid cell viability; series mostly up to 92.2 µM. The method in brief: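 Luminescent ATP read-out (CellTiter-Glo, 30 min, RT) after 24 hr, 37 C compound exposure of 2500 human lymphoblastoid cells/well in complete medium. Cytotoxicity taken as concentration-dependent ATP loss; AC50 from standard Hill equation.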

A short description of assay [6]: Cell Viability - LYMP2-024 (AID 988).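 Also: plate controls were DMSO only for no effect and 92 µM tetraoctylammonium bromide for full effect; nearly all actives have a fitted effect of over 60% in size.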 Particulars: LYMP2-024 lymphoblastoid cell viability; series mostly up to 92.2 µM. The method in brief: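 ATP-based luminescence (CellTiter-Glo, 30 min RT) after 24 h compound exposure at 37 C of 2500 lymphoblastoid cells/well; decrease in ATP taken as cytotoxicity. qHTS concentration-response fitted to standard Hill equation for AC50.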

The nature of assay [7]: Cell Viability - LYMP2-026 (AID 989). Also: % is scaled to controls: 0 for no effect and ±100 for the full control effect; nearly all actives have a fitted effect of over 50% in size. The note with it: LYMP2-026 lymphoblastoid cell viability, qHTS; series mostly up to 92.2 µM. The method in brief:
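qHTS cytotoxicity: 2500 cells/well, 5 hr 37 C, compound 24 hr 37 C, CellTiter-Glo 30 min RT, luminescence. Tetraoctylammonium bromide positive control. AC50 via standard Hill fit.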

Assay [8] can be described thus: Cell Viability - LYMP1-002 - Assay at 24 hr (AID 993). Also: % is scaled to controls: 0 for no effect and ±100 for the full control effect. Particulars: LYMP1-002 lymphoblastoid cells viability; series mostly up to 92.2 µM. The method in brief: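 CellTiter-Glo luminescence (intracellular ATP) after 24 h compound exposure, 37 C, in LYMP1-002 human lymphoblastoid cells; decreased ATP taken as cytotoxicity. AC50 from standard Hill fit of concentration-response curves.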

Assay [9] can be described thus: Cell Viability - LYMP1-002 - Assay at 40 hr (AID 994). Also: nearly all actives have a fitted effect of over 60% in size. Also: potency is read from the fitted curve at half-maximal effect. The note with it: LYMP1-002 lymphoblastoid cell viability; series mostly up to 92.2 µM. An outline of the steps: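 qHTS cytotoxicity; 2500 cells/well, 5 hr 37 C settle, compound 40 hr 37 C. CellTiter-Glo, 30 min RT, luminescence (ATP). Concentration-response, Hill fit → AC50. Pos. ctrl tetraoctylammonium bromide.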

A short description of assay [10]: qHTS Assay for Lipid Storage Modulators (AID 1519; calls by dose curve; as to activity change, negative = inhibition: % is scaled to controls: 0 for no effect and ±100 for the full control effect). Particulars: Drosophila S3 cells, BODIPY lipid droplet/cell ratio, laser cytometry, cells loaded with oleic acid. The method in brief:
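Cells seeded at 5,000 per well were treated with compounds over a concentration series and loaded with oleic acid (400 uM, as added). Lipid droplet fluorescence (488 nm excitation, 500-530 nm channel) was read by laser-scanning cytometry and normalized to 20 uM Triacsin C.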

Assay [11] can be described thus: Counterscreen for APE1 Inhibitors: Fluorescent Dye Displacement Validation Assay (AID 1707).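 Also: plate controls were ThO with dsDNA and no compound for no effect and ThO without dsDNA for full effect.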 The note with it: fluorescent dye displacement from DNA; series mostly up to 57.1 µM. The method in brief:
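Loss of Thiazole Orange fluorescence marks promiscuous DNA binders. The dye (250 nM) is mixed with 50 nM abasic-site dsDNA in pH7.5 Tris buffer containing MgCl2, then compounds are added and emission is read once.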

The nature of assay [12]: qHTS for differential inhibitors of proliferation of Plasmodium falciparum line 7G8 (AID 1815).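 Also: parasite growth measured after three days of incubation; plate controls were vehicle wells for no effect and reference inhibitor wells for full effect.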 The note with it: Plasmodium falciparum 7G8 proliferation inhibition; series mostly up to 28.7 µM.
Assay [13] is described as follows: qHTS for differential inhibitors of proliferation of Plasmodium falciparum line 3D7 (AID 1876).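 Also: parasite growth measured after three days of culture; 0% = vehicle wells and -100% = reference inhibitor wells.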 Particulars: P. falciparum 3D7 proliferation inhibition; series mostly up to 28.7 µM.
The mark [14] stands for this setting: measured here: cell count channel max response.
The mark [15] stands for this setting: measured here: lipid channel max response.

Values joined by “and” are separate entries in the source; they are usually repeats but may differ in a detail not shown here. Identical values can stand only once. Inconclusive results are not listed. Active and inactive are the calls of the source. Unless noted, calls follow the shape of the dose curve; as a rule, active = well fitted curve in the direction sought with a large enough effect; inconclusive = small, poorly fitted or top-dose-only effect, or another doubt; inactive = no such curve, though single readings can be large; an effect the other way counts as inactive or inconclusive.

`O=C(O)c1cc(=O)[nH]c(=O)[nH]1`: the Potency result in [1], in assay [2], in [3], in assay [4], in [5] and in assay [6] was “inactive” in each case. For the same compound, the Potency result in [7], in assay [8] and in assay [9] was “inactive” in each case.

On to `Cc1cc(NS(=O)(=O)c2ccc(N)cc2)no1`, for which the Potency entry in [1], in [2], in [3], in assay [4], in [5] and in [6] was “inactive” throughout. For the same compound, the Potency entry in assay [7], in [8] and in assay [9] was “inactive” throughout. Moreover, the activity change, negative = inhibition in [10] (at 25.7 µM (top of the series)) was 0.06% (inactive); in assay [10] (at 57.5 µM (top of the series)) it was 10.1% (inactive). The max response was 8.41% and 20.8% in [10] (setting [14]); 8.63% and 34.6% in assay [10] (setting [15]).

Take `CCn1cc(C(=O)O)c(=O)c2cc(F)c(N3CCNCC3)nc21`: the activity change, negative = inhibition in [10] (at 25.7 µM (top of the series)) was 0.491% (inactive); in assay [10] (at 57.5 µM (top of the series)) it was 8.65% (inactive). The max response is 9.91% and 14.4% in assay [10] (setting [14]); 12.7% and 27.2% in assay [10] (setting [15]).

Take `N=C(N)c1ccc(OCCCCCOc2ccc(C(=N)N)cc2)cc1`: the results for the Potency in [5] and in [9] were 39.8 µM (active) and 50.1 µM (active), respectively.

As to `CC[C@H](C)C(=O)O[C@H]1C[C@@H](C)C=C2C=C[C@H](C)[C@H](CC[C@@H]3C[C@@H](O)CC(=O)O3)[C@H]21`, the Potency result in [1], in assay [2], in [3], in assay [5], in assay [6] and in assay [7] was “inactive” in each case. Further, in assay [8], the Potency entry is “inactive”.

For `NC(=O)N1c2ccccc2CC(=O)c2ccccc21`, the activity change, negative = inhibition in assay [10] (at 57.5 µM (top of the series)) is 6.03% (inactive). The figures for the max response in [10] (setting [14]) and in [10] (setting [15]) were 10.2% and 19.4%, respectively.

Regarding `Cc1ncc([N+](=O)[O-])n1CCO`, the Potency entry in assay [1], in assay [2], in assay [3], in [4], in [5] and in assay [6] was “inactive” each time. The Potency result in [7], in [8] and in [9] was “inactive” in each case.

For `Nc1nc(N)c2nc(CNc3ccc(C(=O)NC(CCC(=O)O)C(=O)O)cc3)cnc2n1` (stereo not drawn), the activity change, negative = inhibition in assay [10] (at 57.5 µM (top of the series)) is 6.58% (inactive) and 1.3% (inactive). The max response in assay [10] (setting [14]) was 6.78% and -3.02%; in assay [10] (setting [15]), 18.5% and 0.109%. The compound was called inactive in assay [11]. Besides, the Potency entry in [12] and in [13] was “inactive” in each case.

The record behind these values is PubChem BioAssay (NCATS).
